Assay outcomes deposited in PubChem by Broad Institute.
In the library only some 1.2% were active in any assay of this set; here they are far more common.
CASP6 VEID inh: inhibitors of human caspase-6. P55212. purified caspase-6, Z-VEID-R110 cleavage fluorescence. inhibition, % at 12.5 µM. hit rate 0.53% among 350,000. AID 686996;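 active means mean inhibition across replicates at least about 35%, with every replicate also reaching that limit, limit read from the data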;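 further: 0% = median of neutral control wells and 100% = no fluorescence left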
NSD2 inh: inhibitors of human histone methyltransferase NSD2 | O96028 | NSD2 peptide methylation, AlphaScreen, 120 min | inhibition, % at 12.5 µM | hit rate 0.54% among 310,000; in the data active means inhibition above about 50%
RAD52 anneal inh: RAD52 (human) annealing inhibition. P43351. recombinant RAD52 DNA annealing, FRET fluorescence. inhibition, % at 18.7 µM. hit rate 0.46% among 360,000. AID 651710;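 active means every replicate showing at least 50% inhibition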
RAD54 branch: RAD54 (human) branch migration inhibition; Q92698; RAD54 Holliday junction branch migration, FAM/BHQ fluorescence; inhibition, % at 10.4 µM; hit rate 0.14% among 360,000; AID 602329;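 active means mean normalized replicate activity at least 40 and at least half of replicates scoring 40 or more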;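 further: 0% = median of neutral control wells and 100% = median of positive control wells; inhibitors cause a drop in the FAM fluorescence signal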
Target sequence (Q92698 whole entry, looked up): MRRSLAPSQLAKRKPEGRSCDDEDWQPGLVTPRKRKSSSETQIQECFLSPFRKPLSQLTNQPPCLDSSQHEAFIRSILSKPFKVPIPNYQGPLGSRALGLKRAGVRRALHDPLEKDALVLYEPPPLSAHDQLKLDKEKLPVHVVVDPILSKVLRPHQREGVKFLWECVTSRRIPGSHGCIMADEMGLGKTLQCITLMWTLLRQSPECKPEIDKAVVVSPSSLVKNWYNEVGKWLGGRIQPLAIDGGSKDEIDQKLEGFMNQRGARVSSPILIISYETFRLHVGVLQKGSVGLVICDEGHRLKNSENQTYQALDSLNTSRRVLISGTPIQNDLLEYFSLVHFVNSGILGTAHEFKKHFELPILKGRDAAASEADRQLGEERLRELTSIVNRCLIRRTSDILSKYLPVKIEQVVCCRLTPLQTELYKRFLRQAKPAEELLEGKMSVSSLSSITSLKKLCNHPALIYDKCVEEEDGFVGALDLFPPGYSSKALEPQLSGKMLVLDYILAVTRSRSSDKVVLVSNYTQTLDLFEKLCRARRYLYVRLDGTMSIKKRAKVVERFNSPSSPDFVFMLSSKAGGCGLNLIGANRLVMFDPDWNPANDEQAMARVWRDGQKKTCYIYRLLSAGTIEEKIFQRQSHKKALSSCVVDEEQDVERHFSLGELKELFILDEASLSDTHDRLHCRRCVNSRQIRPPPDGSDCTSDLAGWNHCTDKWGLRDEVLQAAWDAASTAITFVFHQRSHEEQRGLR
Glyco luc inh: blocks N-linked glycosylation in D54 reporter cells. hit rate 0.23% among 360,000. reporter increase, % at 12.5 µM. D54 ERlucT glycosylation luciferase reporter, 24 h; percent of 100 nM tunicamycin response;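 active means mean luciferase reporter signal, scaled so untreated is 0 and the glycosylation-blocking control 100, at or above a set limit in every replicate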;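 further: luciferase carries N-glycosylation sites so blocking glycosylation raises the light; 0% = median of neutral control wells and 100% = median of 100 nM tunicamycin wells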
The depositor's hits bear a star; ? = inconclusive; . = no result given; ! = a repeat was not active.

SMILES	CASP6 VEID inh	NSD2 inh	RAD52 anneal inh	RAD54 branch	Glyco luc inh
N#Cc1ccc(-c2ccc(C3[C@@H]4CN(Cc5ccccc5F)C[C@H]3N4)cc2)cc1 (stereo not given in full)	-1	.	84*!	.	.
Cc1ccc([N+](=O)[O-])cc1S(=O)(=O)Nc1ccc(C(=O)N2CCN(C(=O)c3ccco3)CC2)cc1	54*	0	-6	11	0
COC(=O)[C@@H]1[C@@H](CO)[C@@H]2Cn3c(cccc3=O)[C@@H]2N1C(=O)C1CCCC1	2	.	-19	.	.
C[C@@H]1CN([C@H](C)CO)C(=O)c2cc(NC(=O)CCC(F)(F)F)ccc2O[C@@H]1CN(C)CC1CCCCC1	-1	.	5	2	.
OC[C@H]1[C@H](c2ccc(/C=C/c3ccccc3)cc2)[C@@H]2CN(Cc3ccncc3)CCCCN12	5	.	54*	-3	.
CCSc1nnc(NC(=O)c2ccc3ccccc3n2)s1	.	1	.	.	-2
Fc1cccc(-c2ccc(C3[C@@H]4CN(Cc5cccnc5)C[C@H]3N4)cc2)c1 (stereo not given in full)	0	.	55*!	.	.
O=C(Nc1ccc2c(c1)OCO2)N1[C@@H]2CNC[C@H]1C2c1ccc(/C=C/c2ccccc2)cc1 (stereo not given in full)	-1	.	60*	.	.
O=C(O)COc1ccccc1/C=N/NC(=O)CSc1nnc(SCc2cccc3ccccc23)s1	37*	8	-19	.	2
CCOc1ccc2nc(NCCNC(=O)Nc3cccc(C)c3)c(C#N)cc2c1	.	1	.	-8	42*
O=C(/C=C/Sc1ccc(C(F)(F)F)cn1)c1ccccc1	2	-1	-20	2	37*
Nc1nc(Sc2ccc([N+](=O)[O-])c3nonc23)c2[nH]cnc2n1	72*	36	-65	.	?
CC(/C=C1\SC(=S)N(CCC(=O)Nc2cccc(C(=O)O)c2)C1=O)=C\c1ccccc1	70*	20	-181	-6	-3
CCOC(=O)c1c(C)n(C)c2ccc(OCC(O)Cn3c(C)nc4ccccc43)cc12 (stereo not given)	.	15	.	-11	7
N#Cc1cccc2c1-c1ccccc1/C2=N/NC(N)=O	.	18	.	85*	25
COc1ccc(NC(=O)N(C)C[C@@H]2Oc3ccc(NC(=O)C4CCCCC4)cc3CC(=O)N([C@H](C)CO)C[C@@H]2C)cc1	1	.	0	8	.
Cc1ccccc1S(=O)(=O)N1[C@@H]2CNC[C@H]1[C@@H]2c1ccc(-c2ccc(C#N)cc2)cc1	40*	.	47	.	.
CCn1c2ccccc2c2cc(NC(=O)c3cc(OC)c(OC)c(OC)c3)ccc21	0	-2	-8	5	27*
O=C(Nc1ccc(F)cc1)N1[C@@H]2CNC[C@H]1C2c1ccc(-c2ccc(F)cc2)cc1 (stereo not given in full)	0	.	51*	.	.
COc1ccccc1CCNCc1ccc(OC)c(OCc2ccccc2)c1	.	16	.	-4	34*
COc1cc2c(C#N)c(N3CCc4ccccc4C3)nc(N)c2c(N)n1	.	2	.	2	26*
CCCNC(=O)C[C@@H]1CC[C@H]2[C@@H](COC[C@@H](O)CN2C(=O)Nc2cccc(Cl)c2)O1	6	.	11	5	.
O=C(/C=C\c1ccco1)NC(=S)Nc1ccccc1O	49*	.	-46	.	0
Cc1cc(NCCCN2CCOCC2)n2c(nc3ccccc32)c1C#N	.	1	.	53*	3
O=C(C[C@H]1CC[C@@H]2[C@H](COC[C@@H](O)CN2C(=O)Nc2ccc(Cl)c(Cl)c2)O1)NCc1ccc(Cl)c(Cl)c1	1	.	3	-5	.
SMILES	CASP6 VEID inh	NSD2 inh	RAD52 anneal inh	RAD54 branch	Glyco luc inh
Cc1noc(C)c1S(=O)(=O)Nc1ccc2c(c1)C(=O)N([C@H](C)CO)C[C@H](C)[C@H](CN(C)C(=O)Cc1ccccc1)OCCCC[C@H](C)O2	-1	.	0	-1	.
C[C@@H]1CCCCO[C@H](CN(C)C(=O)Nc2ccc(C(F)(F)F)cc2)[C@@H](C)CN([C@H](C)CO)C(=O)c2cc(NC(=O)Nc3cccc4ccccc34)ccc2O1	-1	.	-13	2	.
CCCN(C)C[C@H]1Oc2cc(C#Cc3ccccc3)ccc2S(=O)(=O)N([C@H](C)CO)C[C@@H]1C	0	.	-6	-5	.
CO[C@@H]1CN(C)C(=O)c2cc(NC(=O)C3CC3)ccc2OC[C@@H](C)N(C(=O)c2cnccn2)C[C@H]1C	-1	.	0	9	.
CC1=NN(c2ccc(Cl)c(C(=O)O)c2)C(=O)C1	82*	9	-12	.	0
C[C@@H]1CCCCO[C@@H](CN(C)C)[C@H](C)CN([C@@H](C)CO)C(=O)c2cc(NC(=O)Nc3ccc(C(F)(F)F)cc3)ccc2O1	-6	.	53*	6	.
CCC(=O)Nc1ccc2c(c1)OC[C@@H](C)N(Cc1cncnc1)C[C@@H](C)[C@H](OC)CN(C)C2=O	-1	.	-4	3	.
O=C(Nc1ccc(CN2CCOCC2)cc1)c1ccc(Br)cc1	0	0	-10	-8	-2
CC1C/C=C/C=C/C=C/C=C/C(O[C@@H]2O[C@H](C)[C@@H](O)[C@H](N)[C@@H]2O)CC2OC(O)(CC(O)CC3OC3/C=C/C(=O)O1)CC(O)C2C(=O)O (stereo not given in full)	45*	.	-25	.	.
CC(=O)/C=C/c1ccccc1Oc1c(F)c(F)nc(F)c1F	0	0	-11	3	60*
CNC(=S)N/N=C/c1ccc(-c2ccc(C(=O)O)cc2)o1	18	.	-23	-15	-1
CCc1ccc(-c2cc(C)no2)cc1S(=O)(=O)N1CCN(c2ccc(OC)cc2)CC1	2	-1	-8	5	1
O=C1c2ccccc2-c2nccnc21	.	.	.	-1	1
O=C(c1ccccc1)N1C[C@H]2[C@@H](c3ccccc31)[C@@H](CO)N2S(=O)(=O)c1ccccc1	2	.	4	-3	.
O=C(c1cccc(F)c1)N1CC2(C1)[C@H](c1ccccc1)[C@H](CO)N2C(=O)C1CC1	-2	.	3	.	.
COc1cccc(NC(=O)Nc2ccc3c(c2)C(=O)N(C)[C@H]2CC[C@H](CC(=O)O)O[C@H]2CO3)c1	.	.	.	-1	.
c1coc(CSSCc2ccco2)c1	82*	.	-43	-4	6
C[C@H]1CN([C@@H](C)CO)S(=O)(=O)c2ccc(-c3cccc(F)c3)cc2O[C@@H]1CN(C)S(=O)(=O)c1ccccc1	-1	.	-1	2	.
O=C(C[C@H]1C[C@H]2c3cc(NC(=O)Cc4ccncc4)ccc3O[C@H]2[C@H](CO)O1)NCCc1ccccc1	-2	.	11	-5	.
C[C@@H]1CN([C@H](C)CO)C(=O)c2cc(C3=CCCCC3)cnc2O[C@@H]1CN(C)Cc1ccccn1	6	.	0	-8	.
COC(=O)c1ccc(OC(=O)c2ccco2)cc1	.	-1	.	-11	3
COc1ccc(S(=O)(=O)Nc2cccc3c2O[C@@H](CN(C)C(=O)Nc2ccc4c(c2)OCO4)[C@H](C)CN([C@@H](C)CO)C3=O)cc1	-3	.	-6	2	.
COc1ccc2c([N+](=O)[O-])c(Cl)[nH]c2c1	63*	.	4	.	2
CO[C@@H]1CN(C)C(=O)c2ccc(NS(=O)(=O)c3cccc(F)c3)cc2OC[C@@H](C)NC[C@@H]1C	1	.	5	.	.
O=C(Nc1ccc2c(c1)OCO2)N1C[C@@H]2N[C@H](C1)C2c1ccc(C=Cc2ccccc2)cc1 (stereo not given in full)	2	.	79*	.	.
O=C(O)C(Oc1ccc(Cl)cc1)c1ccc(Cl)cc1 (stereo not given)	1	0	-1	-4	2
